Measurements as given in PubChem BioAssay (NCATS).
Inconclusive results are not listed. Active and inactive are the calls of the source. Unless noted, the call rests on the fitted dose curve; in most records, active means well fitted curve in the direction sought with a large enough effect; inconclusive means small, poorly fitted or top-dose-only effect, or another doubt; inactive means no such curve, though single readings can be large; an effect the other way counts as inactive or inconclusive.

Legend:
[1] = Cytometric Cell-Based qHTS for Inhibitors of the mTORC1 Signaling Pathway in MEF (Tsc2-/-, p53-/-) Cells (AID 2660); conditions: mTORC1 pathway cytometry; series mostly up to 38.3 µM;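 further: percent of cells above a phospho-rpS6 to PI ratio cutoff in each well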
Outline: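 Immunofluorescence qHTS of rpS6 Ser235/236 phosphorylation: MEFs (Tsc2-/-, p53-/-) treated 24 h, 37 C, in DMEM + 10% FBS. Alexa-488 signal normalized to PI count, referenced to rapamycin (7.5 nM) and DMSO; PI cell number recorded for viability.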

[2] = High Content Imaging Cell-Based qHTS for Inhibitors of the mTORC1 Signaling Pathway in MEF (Tsc2-/-, p53-/-) Cells (AID 2666); conditions: at 38.3 µM (top of the series);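 further: percent of cells scored positive for phospho-rpS6 Ser235/236 immunostaining by imaging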
Outline: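 Read-out: % positive cells per well, with thresholds from highest- and lowest-signal wells, based on phospho-rpS6 (Ser235/236) intensity normalized to Hoechst nuclear stain. Cells: Tsc2-/-, p53-/- MEFs carrying empty vector; compound 24 hrs, 37 degree Celsius.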

[3] = High Content Imaging Cell-Based qHTS for Inhibitors of the mTORC1 Signaling Pathway in MEF Cells (AID 2667); conditions: series mostly up to 38.3 µM;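 further: Tsc2-/- p53-/- MEFs stably re-expressing wild-type Tsc2 exposed 24 h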
Outline: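 MEF (Tsc2-/-, p53-/-, WT Tsc2 re-expressed); cpd 24 h, 37 °C; PFA fix; Alexa-488 anti-p-rpS6 Ser235/236, PI, Hoechst; IN Cell imaging; Hoechst/Alexa-488 intensity ratio; % active cells, thresholds set from rapamycin and DMSO wells.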

[4] = Cytometry Cell-Based qHTS for Inhibitors of the mTORC1 Signaling Pathway in MEF cells (AID 2668); conditions: mTORC1 pathway readout; series mostly up to 38.3 µM;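 further: Tsc2-/- p53-/- mouse embryonic fibroblasts stably re-expressing wild-type Tsc2; percent cells positive for phospho-rpS6 Ser235/236 relative to propidium iodide stain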
Outline: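 WT MEFs (Tsc2-/-, p53-/- stably re-expressing WT Tsc2) in DMEM + 10% FBS received compounds 24 hrs after plating, for 24 hrs at 37 degree Celsius. Fixed cells stained with Alexa-488 anti-phospho-rpS6 Ser235/236 and propidium iodide; laser-scanning cytometry read-out.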

[5] = molecular target: Tumor susceptibility gene 101 protein (Homo sapiens) (UniProt Q99816); assay: qHTS Validation Assay for Iinhibitors of HIV-1 Budding by Blocking the Interaction of PTAP/TSG101 (AID 485342; calls by dose curve); conditions: TSG101-PTAP binding, fluorescence polarization, 4-point titration; series mostly up to 115 µM
Chain of Tumor susceptibility gene 101 protein (Homo sapiens) (Q99816 whole entry, looked up, the tested form may be a part): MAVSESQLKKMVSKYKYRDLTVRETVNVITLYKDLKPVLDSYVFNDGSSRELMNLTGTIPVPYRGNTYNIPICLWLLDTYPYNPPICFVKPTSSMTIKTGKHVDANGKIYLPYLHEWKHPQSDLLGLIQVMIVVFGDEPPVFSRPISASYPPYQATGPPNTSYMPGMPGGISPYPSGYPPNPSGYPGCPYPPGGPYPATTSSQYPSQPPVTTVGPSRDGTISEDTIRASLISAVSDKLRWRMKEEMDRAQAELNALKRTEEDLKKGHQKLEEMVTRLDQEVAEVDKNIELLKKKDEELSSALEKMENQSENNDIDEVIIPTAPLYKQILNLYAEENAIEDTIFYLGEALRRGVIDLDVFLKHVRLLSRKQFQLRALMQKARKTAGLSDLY
Outline: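 Tsg101 binding domain (10 uM final) in pH 7.5 HEPES/NaCl/Tween 20/EDTA/TCEP buffer was mixed with pin-transferred compounds, then FITC-labeled PTAP peptide (50 nM final) was added; after 20 min at r.t., fluorescence polarization was read.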

[6] = molecular target: Beta-2 adrenergic receptor (Homo sapiens) (UniProt P07550); assay: qHTS validation assay of beta-arrestin-biased ligands of beta2-adrenergic receptor (AID 485366); conditions: cell-based beta-arrestin recruitment to ADRB2, qHTS; series mostly up to 46.1 µM
Chain of Beta-2 adrenergic receptor (Homo sapiens) (P07550 whole entry, looked up): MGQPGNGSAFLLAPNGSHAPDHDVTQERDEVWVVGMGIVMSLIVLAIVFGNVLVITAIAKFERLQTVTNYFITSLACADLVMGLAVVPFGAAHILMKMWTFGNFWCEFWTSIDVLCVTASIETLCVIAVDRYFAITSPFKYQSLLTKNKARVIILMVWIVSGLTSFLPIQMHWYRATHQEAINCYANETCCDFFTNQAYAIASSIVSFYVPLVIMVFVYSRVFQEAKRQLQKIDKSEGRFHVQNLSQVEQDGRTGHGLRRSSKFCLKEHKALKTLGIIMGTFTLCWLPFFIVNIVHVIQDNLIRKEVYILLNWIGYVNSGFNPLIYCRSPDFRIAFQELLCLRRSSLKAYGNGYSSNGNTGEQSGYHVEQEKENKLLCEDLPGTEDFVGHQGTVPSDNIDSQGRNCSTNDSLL
Outline: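 Arrestin-recruitment (Tango) reporter: ligand-bound beta2-AR recruits beta-arrestin, releasing tTA, which upregulates luciferase. Titrations of up to 46 microM incubated 18 hr at 37 degrees C before luminescent readout.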

[7] = molecular target: ATP-dependent 6-phosphofructokinase (Trypanosoma brucei brucei) (UniProt O15648); assay: qHTS Validation Assay to Find Inhibitors of T. brucei phosphofructokinase (AID 485368); conditions: T. brucei PFK enzyme assay, qHTS 7-point titration; series mostly up to 57.5 µM
Chain of ATP-dependent 6-phosphofructokinase (Trypanosoma brucei brucei) (O15648 whole entry, looked up): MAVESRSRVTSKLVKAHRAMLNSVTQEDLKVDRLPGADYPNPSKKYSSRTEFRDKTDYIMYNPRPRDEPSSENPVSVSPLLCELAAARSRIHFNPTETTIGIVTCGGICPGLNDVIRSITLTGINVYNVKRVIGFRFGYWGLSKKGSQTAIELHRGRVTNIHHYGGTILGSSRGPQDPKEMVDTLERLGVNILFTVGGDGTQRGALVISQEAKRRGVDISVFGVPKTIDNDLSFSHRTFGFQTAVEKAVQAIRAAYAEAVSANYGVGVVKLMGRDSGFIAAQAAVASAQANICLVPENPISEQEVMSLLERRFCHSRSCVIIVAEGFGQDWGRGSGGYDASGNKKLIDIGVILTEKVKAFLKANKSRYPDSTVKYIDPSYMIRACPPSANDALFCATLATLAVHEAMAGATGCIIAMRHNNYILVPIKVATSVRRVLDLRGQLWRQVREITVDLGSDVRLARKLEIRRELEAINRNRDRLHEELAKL
Outline: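 Steps: substrate mix (0.5 mM F6P, 0.1 mM ATP, MgCl2, TEA pH 8.0); compound; 1.25 nM T. brucei PFK; 45 min RT; ATP depletion 10 min; ADP-to-ATP detection 10 min; luminescence read; curve fitting and classification.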

[8] = Validation screen for inhibitors of Lassa infection (AID 463096; calls by dose curve); conditions: Lassa virus infection, cell-based; series mostly up to 46.1 µM
[9] = Validation screen for small molecules that induce DNA re-replication in MCF 10A normal breast cells (AID 463097); conditions: MCF 10A cells, DNA re-replication phenotype imaging; series mostly up to 46.1 µM; further: nearly all actives have a fitted effect of over 60% in size
Outline: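 Readout: Hoechst nuclear fluorescence intensity, 405 ex / 500-530 em, by scanning plate imager; re-replication scored as increase in nuclei with elevated DNA content. Cells exposed to compound 48 hr, 37 C, 5% CO2 beforehand.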

[10] = qHTS Validation Assay to Find Inhibitors of Chronic Active B-Cell Receptor Signaling (AID 485345; active means well fitted curve in the direction sought with a large enough effect in the main read-out, with a control signal flat, not every such curve was filed as active); conditions: ABC-DLBCL cells, chronic BCR signaling reporter, CBG luciferase; series mostly up to 46.1 µM
Outline: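 TMD8 ABC-DLBCL cells with dox-inducible green luciferase–IκBα fusion and red native luciferase; compounds 46 uM–3 nM, 4 h at 37C with doxycycline in 0.5% FBS IMDM. Green/red ratio normalized to basal and 10 uM MG-132.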

Measured: outcome

COc1ccc2c(c1OC)C(=O)O[C@H]2[C@@H]1c2cc3c(cc2CCN1C)OCO3
not listed: [8] | [9] | [10]
inactive: all other assays above

O=c1[nH]c(=O)n([C@H]2C[C@H](O)[C@@H](CO)O2)cc1Br
inactive: [8]

CC1COc2c(N3CCN(C)CC3)c(F)cc3c(=O)c(C(=O)O)cn1c23 (configuration not stated)
inactive: [8]

CN1C(=O)CCS(=O)(=O)C1c1ccc(Cl)cc1 (configuration not stated)
inactive: all assays above

CCCCC/C=C\C/C=C\C/C=C\C/C=C\CCCC(=O)NCC(=O)O
not listed: [7]
inactive: all other assays above

O=C(O)CCCc1ccc(N(CCCl)CCCl)cc1
not listed: [7] | [9] | [10]
inactive: all other assays above

CCN(CC)C(=O)c1ccc(O)c(OC)c1
inactive: [8]

CC(C)N(CCC(C(N)=O)(c1ccccc1)c1ccccn1)C(C)C (configuration not stated)
inactive: all assays above

O=C(CCCN1CCC2(CC1)C(=O)NCN2c1ccccc1)c1ccc(F)cc1
not listed: [8] | [9] | [10]
inactive: all other assays above

Cc1cnc(NC(=O)C2=C(O)c3ccccc3S(=O)(=O)N2C)s1
inactive: [8]

Cc1nc2c([nH]1)c(=O)n(C)c(=O)n2Cc1ccco1
inactive: [8]

Cc1ncsc1CCCl
not listed: [8] | [9]
inactive: all other assays above

CC(C)c1cccc(C(C)C)c1O
inactive: all assays above

O=P1(N(CCCl)CCCl)NCCCO1 (configuration not stated)
inactive: all assays above

NC(N)=NC(=O)Cc1c(Cl)cccc1Cl
inactive: [8]

CCCNC(C)C(=O)Nc1ccccc1C (configuration not stated)
inactive: [8]

CCO/C([O-])=N/c1c[n+](N2CCOCC2)no1
inactive: [8]

O=c1[nH]oc2c1CCNC2
not listed: [9]
inactive: all other assays above

CNC[C@H](O)c1cccc(O)c1
inactive: [8]

CCC1(c2ccc(N)cc2)CCC(=O)NC1=O (configuration not stated)
inactive: all assays above

CC(NC(C)(C)C)C(=O)c1cccc(Cl)c1 (configuration not stated)
not listed: [7]
inactive: all other assays above

Cc1nnc(SCC2=C(C(=O)O)N3C(=O)[C@@H](NC(=O)Cn4cnnn4)[C@H]3SC2)s1
inactive: [8]

NCCc1ccc(O)cc1
inactive: all assays above

c1ccc2c(c1)CCCC2C1=NCCN1 (configuration not stated)
inactive: [8]

NC(N)=Nc1nc(CSCC/C(N)=N/S(N)(=O)=O)cs1
inactive: [8]

Nc1cc(=O)[nH]c(N)n1
inactive: [8]

C=C(C)[C@H]1CN[C@H](C(=O)O)[C@H]1CC(=O)O
not listed: [7]
inactive: all other assays above

COc1ccc(C2CNC(=O)C2)cc1OC1CCCC1 (configuration not stated)
inactive: [8]

O=C(O)CN(CCN(CC(=O)O)CC(=O)O)CCN(CC(=O)O)CC(=O)O
inactive: [8]

CC(C)(C)NCC(O)c1ccccc1Cl (configuration not stated)
not listed: [7]
inactive: all other assays above

CCN(CC)CC#CCOC(=O)C(O)(c1ccccc1)C1CCCCC1 (configuration not stated)
inactive: [8]

Cn1c(=O)c2[nH]cnc2n(C)c1=O
inactive: [8]

C[N+](C)(C)CCCCCC[N+](C)(C)C
inactive: [8]

CC(C)(C)NCC(O)c1cc(O)cc(O)c1 (configuration not stated)
inactive: [8]

CC(C)NCC(O)c1ccc(NS(C)(=O)=O)cc1 (configuration not stated)
inactive: [8]

COc1cc(-c2ccc(=O)[nH]n2)ccc1OC(F)F
inactive: [8]

CC(=O)OCC1=C(C(=O)O)N2C(=O)[C@@H](NC(=O)Cc3cccs3)[C@H]2SC1
inactive: [8]

CCOC(=O)C1=C(C)NC(C)=C(C(=O)OC)C1c1cccc([N+](=O)[O-])c1 (configuration not stated)
inactive: [8]
